The source made the active and inactive calls. The calls were made as follows: active = hit-call score of the fitted dose curve at least 0.9, where 1 is the maximum; inactive = score below 0.9.
What follows are compounds tested against Transcriptional activator Myb (Homo sapiens) (UniProt P10242) (assay: ATG_Myb_CIS: Attagene CIS-FACTORIAL HepG2 Assay for human Myeloblastosis (Myb) Proto-Oncogene Transcription Factor (AID 2282986)). Details: HepG2 Attagene CIS-FACTORIAL Myb reporter transcription; actives raise or lower the signal.
Sequence of Transcriptional activator Myb (Homo sapiens) (P10242 whole entry, looked up): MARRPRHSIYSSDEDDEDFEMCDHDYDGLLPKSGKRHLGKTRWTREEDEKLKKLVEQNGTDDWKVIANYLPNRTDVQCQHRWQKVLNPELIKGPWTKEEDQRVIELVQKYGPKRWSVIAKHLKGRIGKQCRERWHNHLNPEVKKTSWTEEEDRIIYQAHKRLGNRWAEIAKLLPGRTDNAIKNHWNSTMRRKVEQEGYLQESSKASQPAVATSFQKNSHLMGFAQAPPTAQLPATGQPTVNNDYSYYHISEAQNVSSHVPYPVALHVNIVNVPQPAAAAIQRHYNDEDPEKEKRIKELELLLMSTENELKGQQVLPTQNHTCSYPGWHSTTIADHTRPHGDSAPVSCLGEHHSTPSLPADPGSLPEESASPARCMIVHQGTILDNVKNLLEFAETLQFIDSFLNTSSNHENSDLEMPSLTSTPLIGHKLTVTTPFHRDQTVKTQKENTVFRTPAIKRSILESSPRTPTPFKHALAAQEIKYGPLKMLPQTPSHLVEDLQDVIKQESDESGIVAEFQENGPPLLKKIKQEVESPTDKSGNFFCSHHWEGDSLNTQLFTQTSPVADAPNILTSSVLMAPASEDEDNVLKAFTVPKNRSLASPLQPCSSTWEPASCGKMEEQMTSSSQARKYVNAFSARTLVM
Description: ATG_CIS is a cell-based, multiplexed-readout assay that uses HepG2, a human liver cell line, with measurements taken at 24 hours after chemical dosing in a 24-well plate.ATG_Myb_CIS is one of 52 assay component(s) measured or calculated from the ATG_CIS assay. It is designed to make measurements of mRNA induction, a form of inducible reporter, as detected with fluorescence intensity signals by Reverse transcription polymerase chain reaction (RT-PCR) and Capillary electrophoresis technology.Data from the assay component ATG_Myb_CIS was analyzed into 1 assay endpoint. This assay endpoint, ATG_Myb_CIS, was analyzed with bidirectional fitting relative to DMSO as the negative control and baseline of activity. Using a type of inducible reporter, measures of mRNA for gain or loss-of-signal activity can be used to understand the reporter gene at the transcription factor-level as they relate to the gene MYB. Furthermore, this assay endpoint can be referred to as a primary readout, because this assay has produced multiple assay endpoints where this one serves a reporter gene function. To generalize the intended target to other relatable targets, this assay endpoint is annotated to the dna binding intended target family, where the subfamily is MYB proteins.
Human liver HepG2 cells are transiently transfected with multiple reporter transcription units (MRTUs) in 6-well plates using FuGene 6 reagent (Roche; 3 ml FuGene/1 mg DNA). The MRTU constructs are regulated by a cis-regulating element (promoter). […] A major difference between the CIS and TRANS system is that in CIS activities of endogenous TFs are measured, whereas the TRANS assay evaluates changes in activities of exogenous, chimeric NR-Gal4 proteins. […] At the end of 24 hour incubation, total RNA was isolated using TriZol reagent (Invitrogen). The isolated RNA is then reverse-transcribed using oligo(dT) primer and Mo-MLV reverse transcriptase (Invitrogen) with DNAse I (Ambion) treatment for 30 min. The one-tenth of the produced cDNA was amplified by PCR using Taq DNA polymerase (Invitrogen) and two reporter sequence-specific primers. The PCR products were fluorescently labeled by primer extension with 6-arboxyfluorescein (6-FAM) 5'-labeled reporter sequence-specific primer (2 min at 95 C, 20 s at 68 C and 10 min at 72 C) and these products were digested with 5U of HpaI (New England Biolabs) for 2h at 37 C. The fragments were purified using Qiaquick PCR columns (Qiagen), analyzed on an ABI 3130xL genetic analyzer (Applied Biosystems) with peak positions identified by using a set of X-rhodamine (ROX)-labeled MapMarker1000 molecular weight standards (BioVentures). The raw capillary electrophoresis data was processed using Attagraph software (Attagene).
In the case of `O=C(O)CCCCCCCCCC(=O)O`, the outcome is reported as “inactive”. In the case of `CC(C)(C)C(=O)CCc1ccc(Cl)cc1`, the outcome is reported as “inactive”. With `COC(=O)/C=C/C(C)=C\C=C\C(C)=C\C=C\C=C(C)\C=C\C=C(C)\C=C\C(=O)O` the outcome was “inactive”. With `Nc1ccc(N)c(Cl)c1` the outcome was “inactive”. `O=C(Oc1ccccc1)c1ccc2ccccc2c1O` was tested, and the outcome was “inactive”. In the case of `Oc1ccc(Cl)cc1Cc1cc(Cl)ccc1O`, the outcome is reported as “inactive”. With `CC(=O)Oc1ccc(C(C)=O)cc1` the outcome was “inactive”. `CN(C)c1ccc(N=Nc2ccccc2C(=O)O)cc1` was tested, and the AC50 was 25.3 µM (active). In the case of `CC(C)C1=CC2=CC[C@@H]3[C@](C)(CCC[C@@]3(C)C(=O)O)[C@H]2CC1`, the outcome is reported as “inactive”. In the case of `CCCCCC/C=C/C=O`, the outcome is reported as “inactive”. `COc1ccc(NC(C)=O)cc1N` was tested, and the outcome was “inactive”. For `CCN(CC)c1ccc(C(=O)c2ccccc2C(=O)O)c(O)c1`, the outcome was “inactive”. For `CCCCCCCCCCCCCCCCCC#N`, the outcome was “inactive”. `CNC(=S)NN` was tested, and the outcome was “inactive”. With `c1cc(N(CC2CO2)CC2CO2)ccc1OCC1CO1` (stereo not given) the outcome was “inactive”. For `CC(C)=CCC[C@H](C)CCO`, the outcome was “inactive”. In the case of `NC(=O)c1ccccc1O`, the outcome is reported as “inactive”. `COC(=O)C1=C(C)NC(C)=C(C(=O)OCC(C)C)C1c1ccccc1[N+](=O)[O-]` (stereo not given) was tested, and the outcome was “inactive”. With `Nc1cccc(C(F)(F)F)c1` the outcome was “inactive”. In the case of `COC(=O)/C=C\C(=O)O`, the outcome is reported as “inactive”. In the case of `CC(=O)Nc1ccc2c(c1)Cc1cc(NC(C)=O)ccc1-2`, the outcome is reported as “inactive”. For `CC1=CC[C@H]2C[C@@H]1C2(C)C`, the outcome was “inactive”. `CC(CC=O)CCCC(C)(C)O` (stereo not given) was tested, and the outcome was “inactive”. For `C=CC(=O)OCCC(=O)O`, the outcome was “inactive”. `O=CN1CCCCC1` was tested, and the outcome was “inactive”. `C=CCOCC(O)CCl` (stereo not given) was tested, and the outcome was “inactive”. With `CC(C)COC(=O)C=Cc1ccccc1` the outcome was “inactive”. With `Cc1cccc(N(C)C(=S)Oc2ccc3ccccc3c2)c1` the outcome was “inactive”. `CC=CC(F)(F)C(F)(F)C(F)(F)F` was tested, and the outcome was “inactive”. For `CC(=O)OC1C2(C)CCC(C2)C1(C)C` (stereo not given), the outcome was “inactive”. `O=C(O)c1ccccc1Nc1cccc(C(F)(F)F)c1` was tested, and the outcome was “inactive”. With `COCCCOCCCOC` the outcome was “inactive”. In the case of `[Cl][In]([Cl])[Cl]`, the outcome is reported as “inactive”. `SCCc1cnccn1` was tested, and the outcome was “inactive”. With `Cc1ccc([N+](=O)[O-])cc1S(=O)(=O)O` the AC50 was 191 µM (active). In the case of `CC1OC1C1CCC2(C)OC2C1` (stereo not given), the outcome is reported as “inactive”. For `c1c[nH]cn1`, the outcome was “inactive”. With `COc1cc(NC(=O)CC(C)=O)c(OC)cc1Cl` the outcome was “inactive”. With `C=C(C)c1cccc(C(C)(C)N=C=O)c1` the outcome was “inactive”. For `CC(C)CCCC(C)CC=O` (stereo not given), the outcome was “inactive”.
